Experimental data published in the supplement of paper PMC6607015.
Structures can show the parent of a compound that is named as a salt.

Key:
Conditions in all cases: compound concentration in added solution (µM; 5 µl added to 20 µl cells): 10; 18 h
[1] = tested on: A431; assay: LBPA endosome anti-LBPA integrated intensity (sum per cell), Z-score; higher = more LBPA staining
Procedure, shortened: (§1)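 Per-cell integrated LBPA or filipin intensity, whole-cell or within LBPA endosomes, is expressed as Z-scores normalised in AcuityXpress. HeLa MZ or A431 cells, 3,500 per well in 20 µl, sat on 5 µl of 10 µM compound solution in duplicate 384-well imaging plates for 18 h. They were then fixed in 4% PFA, stained, imaged in four 20× fields per well and segmented using MetaXpress.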

[2] = tested on: HeLa MZ; assay: as above
Procedure, shortened: as §1

[3] = tested on: A431; assay: whole-cell filipin (free cholesterol) integrated intensity, Z-score; higher = more cholesterol staining
Procedure, shortened: as §1

[4] = tested on: HeLa MZ; assay: as above
Procedure, shortened: as §1

[5] = tested on: A431; assay: filipin (cholesterol) integrated intensity within LBPA endosomes, Z-score; higher = more cholesterol in LBPA endosomes
Procedure, shortened: as §1

[6] = tested on: HeLa MZ; assay: as above
Procedure, shortened: as §1

Compound	LBPA endosome anti-LBPA integrated intensity (z-score) [1]	LBPA endosome anti-LBPA integrated intensity (z-score) [2]	whole-cell filipin (z-score) [3]	whole-cell filipin (z-score) [4]	filipin (z-score) [5]	filipin (z-score) [6]
CN1CCCN=C1/C=C/c1cccc(O)c1 [Oxantel pamoate]	-0.563	-0.852	-0.857	-0.729	-0.5	-0.659
CC(=O)OCC(=O)[C@@]12OC3(CCCC3)O[C@@H]1C[C@H]1[C@@H]3CCC4=CC(=O)C=C[C@]4(C)[C@@]3(F)[C@@H](O)C[C@@]12C [Amcinonide]	-0.0445	0.215	0.476	0.977	-0.0127	0.16
CC(C)(C#N)c1cc(Cn2cncn2)cc(C(C)(C)C#N)c1 [Anastrozole]	-0.573	-1.31	-0.205	-0.00341	-0.428	-0.659
O=C1C(O)=C(O)C(=O)C(O)=C1O [Tetrahydroxy-1,4-quinone monohydrate]	-0.376	0.48	-0.203	-0.164	-0.404	-0.442
COc1ccc(Cl)cc1C(=O)NCCc1ccc(S(=O)(=O)NC(=O)NC2CCCCC2)cc1 [Glibenclamide]	-0.686	-1.35	-0.573	0.104	-0.559	-0.567
CC1(C)S[C@@H]2[C@H](NC(=O)[C@H](N)c3ccccc3)C(=O)N2[C@H]1C(=O)OC1OC(=O)c2ccccc21 (some centres undefined) [Talampicillin hydrochloride]	-0.446	0.322	-0.121	0.482	-0.392	-0.35
O=C(O)CCNC(=O)c1ccc(/N=N/c2ccc(O)c(C(=O)O)c2)cc1 [Balsalazide Sodium]	-0.394	-0.755	-0.213	0.475	-0.386	-0.346
c1ccc(CNc2ncnc3nc[nH]c23)cc1 [Aminopurine, 6-benzyl]	-0.375	-0.475	-0.69	-0.144	-0.46	-0.279
CCC[C@H](N[C@@H](C)C(=O)N1[C@H](C(=O)O)C[C@@H]2CCCC[C@@H]21)C(=O)OCC [Perindopril]	-0.273	-0.885	0.0463	-0.4	-0.305	-0.603
Cn1c(=O)c2c(ncn2CC(=O)O)n(C)c1=O [Acefylline]	-0.332	0.383	-0.237	-0.0327	-0.446	-0.485
Cc1ncc(CO)c(CO)c1O [Pyridoxine hydrochloride]	-0.469	-0.56	-0.385	-0.528	-0.475	-0.596
CC(C)(C)NC(=O)[C@H]1CC[C@H]2[C@@H]3CC[C@H]4NC(=O)C=C[C@]4(C)[C@H]3CC[C@]12C [Finasteride]	-0.353	-0.576	0.536	0.274	-0.256	-0.306
CC(=C(CCO)SSCC1CCCO1)N(C=O)Cc1cnc(C)nc1N (stereo in doubt) [Fursultiamine Hydrochloride]	-0.412	-0.276	-0.00261	0.173	-0.513	-0.472
CCN(CC)CCOC(=O)C(Cc1cccc2ccccc12)CC1CCCO1 (centres undefined) [Nafronyl oxalate]	1.69	2.05	1.62	0.888	1.25	1.15
N/C(=N\C(=O)c1nc(Cl)c(N)nc1N)NCc1ccccc1 [Benzamil hydrochloride]	0.224	1.13	0.167	0.672	-0.0522	0.566
CCOCCn1c(N2CCCN(C)CC2)nc2ccccc21 [Emedastine]	-0.464	0.747	-0.629	-0.502	-0.536	-0.461
CC(C)NCC(O)c1ccc(O)c(O)c1 (single isomer, unassigned; (+)) [(+)-Isoproterenol (+)-bitartrate salt]	-0.327	0.363	-0.262	-0.346	-0.516	-0.475
CC(=O)O[C@]1(C(C)=O)CC[C@H]2[C@@H]3C=C(Cl)C4=CC(=O)[C@@H]5C[C@@H]5[C@]4(C)[C@H]3CC[C@@]21C [Cyproterone acetate]	-0.264	0.704	0.568	0.591	0.113	0.108
CC[N+](CC)(CC)CCC(O)(c1ccccc1)C1CCCCC1 (centres undefined) [Tridihexethyl chloride]	-0.607	-0.578	-0.338	-0.512	-0.437	-0.697
CN1CCc2cccc3c2[C@H]1Cc1ccc(O)c(O)c1-3 [R(-) Apomorphine hydrochloride hemihydrate]	2.19	0.867	-0.55	-1.57	0.31	-0.107
C[C@@H]1C[C@H]2[C@@H]3C[C@H](F)C4=CC(=O)C=C[C@]4(C)[C@@]3(Cl)[C@@H](O)C[C@]2(C)[C@H]1C(=O)COC(=O)C(C)(C)C [Clocortolone pivalate]	-0.276	-1.1	-0.183	-0.473	-0.253	-0.536
CC(=O)[C@@]1(O)CC[C@H]2[C@@H]3C[C@H](C)C4=CC(=O)C=C[C@]4(C)[C@@]3(F)[C@@H](O)C[C@@]21C [Fluorometholone]	-0.292	-0.618	-0.262	-0.2	-0.289	-0.522
CC[C@H](C)C(=O)O[C@H]1CCC=C2C=C[C@H](C)[C@H](CC[C@@H]3C[C@@H](O)CC(=O)O3)[C@H]21 [Mevastatin]	-1.03	-2.17	-1	-0.345	-0.746	-0.0775
O=C1Cc2cc(CCN3CCN(c4nsc5ccccc45)CC3)c(Cl)cc2N1 [Ziprasidone  Hydrochloride]	1.04	1.09	0.285	0.974	0.571	1.31
CCC(C)(C)C(=O)O[C@H]1C[C@@H](C)C=C2C=C[C@H](C)[C@H](CC[C@@H]3C[C@@H](O)CC(=O)O3)[C@H]21 [Simvastatin]	-0.965	-1.54	-0.982	-0.319	-0.637	0.381

Compound	LBPA endosome anti-LBPA integrated intensity (z-score) [1]	LBPA endosome anti-LBPA integrated intensity (z-score) [2]	whole-cell filipin (z-score) [3]	whole-cell filipin (z-score) [4]	filipin (z-score) [5]	filipin (z-score) [6]
CC(=O)Oc1cccc2c1C(=O)c1c(OC(C)=O)cc(C(=O)O)cc1C2=O [Diacerein]	-0.503	-0.299	-0.484	0.525	-0.459	-0.327
Cc1ccc(-c2cc(C(F)(F)F)nn2-c2ccc(S(N)(=O)=O)cc2)cc1 [Celecoxib]	-0.0813	0.702	0.406	0.113	-0.205	-0.22
Cc1nccn1CC1CCc2c(c3ccccc3n2C)C1=O (centres undefined) [Ondansetron Hydrochloride]	0.526	1.23	-0.22	0.362	-0.149	0.186
CCN1C(=O)NC(c2ccccc2)C1=O (centres undefined) [Ethotoin]	-0.277	-0.178	-0.136	-0.484	-0.353	-0.513
Cc1cn([C@H]2C[C@H](N=[N+]=[N-])[C@@H](CO)O2)c(=O)[nH]c1=O [Zidovudine, AZT]	-0.815	-0.853	-0.904	0.114	-0.643	-0.555
CCN(CC)C(=O)/C(C#N)=C/c1cc(O)c(O)c([N+](=O)[O-])c1 [Entacapone]	-0.554	-0.84	-0.719	0.0172	-0.479	-0.52
CO/N=C(\C(=O)N[C@@H]1C(=O)N2C(C(=O)O)=C(COC(C)=O)CS[C@H]12)c1csc(N)n1 [Cefotaxime sodium salt]	-0.36	-0.201	-0.822	-0.63	-0.554	-0.583
C=CC1=C(C(=O)O)N2C(=O)[C@@H](NC(=O)/C(=N\OCC(=O)O)c3csc(N)n3)[C@H]2SC1 [Cefixime]	-0.497	-0.00426	-0.828	-0.585	-0.573	-0.64
C#C[C@]1(O)CC[C@H]2[C@@H]3CCC4=CC(=O)CC[C@@H]4[C@H]3CC[C@@]21CC [Norgestrel-(-)-D]	-0.501	-0.275	-0.421	-0.79	-0.478	-0.446
O=C(O)c1cccnc1Nc1cccc(C(F)(F)F)c1 [Niflumic acid]	-0.414	-0.666	-0.705	-0.278	-0.444	-0.519
CCCCC(CC)CN1CN(CC(CC)CCCC)CC(C)(N)C1 (centres undefined) [Hexetidine]	0.287	-1.15	1.01	-0.0808	0.351	-0.116
Cc1cn([C@H]2C=C[C@@H](CO)O2)c(=O)[nH]c1=O [Stavudine]	-0.301	0.24	0.0526	0.186	-0.48	-0.475
CN(Cc1cnc2nc(N)nc(N)c2n1)c1ccc(C(=O)N[C@@H](CCC(=O)O)C(=O)O)cc1 (racemic) [Amethopterin (R,S)]	-0.376	2.61	0.379	2.03	-0.749	-0.934
CC(C)Cn1cnc2c(N)nc3ccccc3c21 [Imiquimod]	0.0371	0.531	0.233	0.058	-0.267	-0.158
CCC(=O)O[C@]1(C(=O)CCl)[C@@H](C)C[C@H]2[C@@H]3CCC4=CC(=O)C=C[C@]4(C)[C@@]3(F)[C@@H](O)C[C@@]21C [Clobetasol propionate]	-0.343	-0.845	0.00699	-0.332	-0.266	-0.465
CC1CC(OC(=O)C(O)c2ccccc2)CC(C)(C)N1C (centres undefined) [Eucatropine hydrochloride]	-0.612	-0.981	-0.351	-0.392	-0.513	-0.342
NC[C@H]1CC[C@H](C(=O)O)CC1 [Tranexamic acid]	-0.452	-0.543	-0.422	-0.896	-0.524	-0.663
Cc1ccc(NC(=O)c2ccc(CN3CCN(C)CC3)cc2)cc1Nc1nccc(-c2cccnc2)n1 [Imatinib]	3.97	1.01	2.96	3.48	4.02	3.74
CC(C)NCC(O)COc1ccc(COCCOC(C)C)cc1 (centres undefined) [Bisoprolol fumarate]	0.695	0.146	-0.603	0.308	-0.0123	-0.0431
COc1c2occc2c(OC)c2c(=O)cc(C)oc12 [Khellin]	-0.364	-0.599	-0.787	-0.817	-0.439	-0.439
COc1ccccc1OCCNCC(O)COc1cccc2[nH]c3ccccc3c12 (centres undefined) [Carvedilol]	4.32	3.72	2.68	3	3.9	5.27
S=c1[nH]cnc2nc[nH]c12 [Mercaptopurine]	-0.731	-1.06	-0.622	-1.37	-0.742	-0.984
COC(=O)C1=C(C)NC(C)=C(C(=O)OC)C1c1ccccc1[N+](=O)[O-] [Nifedipine]	-0.346	-0.877	-0.739	-0.61	-0.513	-0.614
CC(C)(C)NCC(O)COc1cccc2c1CC(O)C(O)C2 (centres undefined) [Nadolol]	-0.438	0.289	-0.0909	0.44	-0.44	-0.157
